Assay outcomes (PubChem)
Rows were chosen to be rich in hits. Some 9% of all compounds tested hit in one or more screens of this group.
ALDH1A1 block = ALDH1A1 (human) enzyme inhibition; Purified ALDH1A1, NADH fluorescence, propionaldehyde substrate; Potency, µM (highest dose often 75.3 µM), inactives show at the highest dose activity, negative = inhibition, hits mostly inhibitors; hit rate 7.3% among 220,000; P00352; AID 1030;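 also: potency is read from the fitted curve at half-maximal effect; plate controls were no enzyme wells and a reference inhibitor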
HPGD block = HPGD (human) dehydrogenase inhibition; hit rate 4.3% among 150,000; Potency, µM, for inactives: top-dose activity change, negative = inhibition, usual class: inhibitors; purified HPGD, NADH fluorescence kinetic, PGE2 substrate; P15428; also: potency is read from the fitted curve at half-maximal effect
Target sequence (P15428 whole entry, looked up): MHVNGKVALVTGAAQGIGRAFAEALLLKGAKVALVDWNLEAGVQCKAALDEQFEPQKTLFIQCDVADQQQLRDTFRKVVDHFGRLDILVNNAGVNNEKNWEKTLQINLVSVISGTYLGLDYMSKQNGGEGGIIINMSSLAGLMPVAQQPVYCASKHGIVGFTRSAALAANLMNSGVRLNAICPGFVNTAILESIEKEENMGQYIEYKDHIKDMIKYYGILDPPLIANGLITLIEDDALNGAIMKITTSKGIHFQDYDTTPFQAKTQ
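NADH formation kinetics: reaction with 30 uM PGE2 and 1 mM NAD+ (final), 20 nM enzyme, Tris-HCl pH 8 with Tween 20, after 15 min compound preincubation at room temperature. Fluorescence change, last versus first of five reads.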
IMPase inh = IMPase inhibition in cells; CHO-M1 cells, IP1 accumulation, HTRF TR-FRET ratio; inhibition (IP1 accumulation), % at 46.1 µM; 120,000 tested, under 10 active; AID 901; active = well fitted curve in the direction sought with a large enough effect in the signal ratio, not every such curve was filed as active; inconclusive = small, poorly fitted or top-dose-only effect, or a change in a side signal; inactive = no such curve, though single readings can be large or run the other way; the % refers to the signal ratio;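 also: cells stimulated with carbachol in lithium chloride buffer; plate controls were DMSO basal wells for no effect and reference inhibitor wells for full effect; higher means more IMPase inhibition seen as more IP1 and lower FRET ratio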
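Seeded CHO-M1 cells were dosed with compound at up to 46 uM, stimulated with carbachol for 30 min, then lysed in IP-One detection reagents. Higher IP1 lowers the TR-FRET signal.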
Active calls of the source: *; u = inconclusive; x = no result given; [ ] = dose if it differs, or a comment. Unless noted, calls follow the shape of the dose curve; as a rule, active = well fitted inhibition curve with a large enough effect (not every such curve was filed as active); inconclusive = small, poorly fitted or top-dose-only effect, or another doubt; inactive = no such curve, though single readings can be large or run the other way. Unless noted, % is scaled to controls: 0 for no effect and ±100 for the full control effect.

SMILES	ALDH1A1 block	HPGD block	IMPase inh
Brc1ccc(C2=N[C@@H](Cc3ccccc3)CO2)cc1	-12%	-7%	x
O=C(O)c1ccccc1C(=O)NNc1ccc(Cl)cc1Cl	25µM*	x	x
CCCCc1nc2c(c3c1C[C@H](C)OC3)CN(C(=O)c1cc(I)ccc1F)CC2	-9%[13.5 µM]	0%	x
CC1(C)CC(=O)c2c(nc3ccccc3c2N)C1	u	u	-3[1.84 µM]
O=C(/C=C/C=C/c1ccccc1)c1ccco1	28µM*	x	x
CCOC(=O)c1c(N)nn(C(=O)C(C)C)c1-c1ccccc1	1%	-20%	7
COc1ccc(NS(=O)(=O)c2ccc(NS(=O)(=O)c3ccc(C)cc3)cc2)nn1	13µM*	-12%	3
Nn1c(Cc2cccc3ccccc23)nnc1SCc1ccccc1Cl	6%	u	x
[O-][n+]1c(CN2CCCCC2)nc2cccc3c2c1-c1ccccc1-3	1µM*	u	x
CCCCC(CC(O)COCCC)c1n[nH]c(=S)n1-c1ccccc1 (stereo not drawn)	6%	x	x
COc1cc(C2C=C(C34CC5CC(CC(C5)C3)C4)NC(=S)N2)cc(OC)c1OC (stereo not drawn)	1.1µM*	-2%	7
CSc1nc(/C=C2\C=Nc3ccccc32)c(O)n1C	-5%	35µM*	x
Cc1cc(Cl)ccc1NC(=S)NCc1cccs1	0%	u	9
Cc1cc(C(=O)CN2C(=O)NC3(CCC(C)CC3)C2=O)c(C)n1C (stereo not drawn)	0%	x	x
COc1ccccc1CNc1ccnc(-c2ccccc2OC)n1	-2%	x	x
CCOC(=O)Cn1c(CN2CCc3ccccc3C2)nc2c1c(=O)n(C)c(=O)n2C	-13%	3%	7
CCc1cc2ccc(C)cc2nc1SCC(=O)Nc1cc(C)on1	25µM*	x	x
Cc1cc(F)ccc1S(=O)(=O)N(C(=O)c1ccncc1)c1ccc(OC(=O)c2ccncc2)cc1	6%	x	x
Cc1nc2ccc(NC(=O)Cc3ccccc3F)cc2s1	3%	x	x
N#Cc1c(-c2ccccc2)c(C#N)c2nc3ccccc3n2c1N	u	-13%	x
O=c1c2ccccc2c(C=NCc2ccccn2)c(O)n1-c1ccccc1	-7%	u	x
O=C(/C=C/c1ccc(S(=O)(=O)NCc2ccco2)cc1)N1CCN(c2ccccc2)CC1	-7%	x	x
COc1ccc(NC(=O)Nc2cccc(NC(C)=O)c2)c(OC)c1	-16%	x	x
COc1ccc(C(O)CNc2ccc(C)cc2)cc1 (stereo not drawn)	20µM*	-11%	3
Cc1nnc(NC(=O)CSc2nnc(Cc3cccn3C)n2C)s1	22µM*	-9%	12
SMILES	ALDH1A1 block	HPGD block	IMPase inh
O=C(NC(=S)Nc1ccccc1N1CCOCC1)c1sc2ccccc2c1Cl	u	-15%	x
CCC(=O)N1CCc2cc(S(=O)(=O)NC(Cc3ccccc3)C(=O)Nc3nccs3)ccc21 (stereo not drawn)	u	-9%	x
Cc1ccc(S(=O)(=O)Nc2ccnc3ccccc23)cc1	7%	-9%	-6
C=CCc1ccc(OCC(O)CO)c(OC)c1 (stereo not drawn)	-12%	-12%	-2
C=CCn1c(SCC(=O)c2c(N)n(CCC)c(=O)n(C)c2=O)nc2sc(CC)cc2c1=O	0%	-19%	-7
Cc1ccc(C(=O)NCC2CCCO2)cc1N1CCCC1=O (stereo not drawn)	0%	11µM*	-4
CCn1c(C(C)NC(=O)c2cccc(C)c2)n[nH]c1=S (stereo not drawn)	3%	x	x
O=C(c1nnc(-c2ccncc2)o1)c1ccccc1Cl	-4%	-5%	-3
O=C(N/N=C/c1cccs1)c1cc(-c2cccc3ccccc23)n[nH]1	-1%	25µM*	7
CN(C)c1ccc(C2NCC(CCl)O2)cc1 (stereo not drawn)	1.4µM*	-5%	8
Cc1cc(C(=O)OCC(=O)Nc2cccnc2Cl)c2ccccc2n1	-6%	x	x
Cc1c(NC(=S)Nc2ccccc2C(F)(F)F)cccc1[N+](=O)[O-]	22µM*	x	-6
O=C1C(c2ccc(C(F)(F)F)cc2)=C(Nc2ccc(Cl)cc2)c2ccccc21	x	x	2
C=CCOc1ccc(C2c3c(oc4ccc(C)cc4c3=O)C(=O)N2CCCN2CCOCC2)cc1 (stereo not drawn)	x	x	0
Cc1ccc(/C(O)=C2/C(=O)C(=O)N(CCN3CCOCC3)C2c2ccccn2)cc1 (stereo not drawn)	u	-6%	1
Cc1cc(C)c(S(C)(=O)=O)c(N(C)N)n1	6%	x	x
